Source: PubChem BioAssay (Tox21)
Results filed as inconclusive are left out. Unmarked numbers belong to inactive results. Active and inactive are the calls of the source. Calls come from the whole dose curve; as a rule, active = well fitted cell-killing curve with a large enough effect in the repeat runs; inconclusive = weak or mixed curves, or effect the other way; inactive = flat fitted curve, though single readings scatter.
% is set by controls: 0 for no effect and ±100 for the full control effect; potency is the fitted concentration of half-maximal effect.

Assay: cAMP Responsive Elements (CRE) small molecule antagonists, cell-based qHTS assay: qHTS cell viability counter screen (AID 2060913); note: nearly all actives have a fitted effect of over 40% in size
Conditions: CRE-bla HEK293T viability, CellTiter-Glo luminescence, 5 h; series mostly up to 92.4 µM; viability change, negative = cytotoxic: at the top concentration
In short: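 Cytotoxicity counter screen multiplexed with the CRE-bla antagonist read: HEK293T cells in DMEM with dialyzed FBS and 25 mM HEPES were treated 3 hrs under 0.25 uM final NKH477, then viability measured by CellTiter-Glo luminescence.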
For `C=CC(=O)OCC(CO)(COC(=O)C=C)COC(=O)C=C`, the Potency was 28.5 µM (active).
With `CCOC(=O)C1=C(C)NC(C)=C(C(=O)OCC)C1c1ccccc1/C=C/C(=O)OC(C)(C)C` the “viability change, negative = cytotoxic” value was -5.42% [at 42.5 µM].
In the case of `Cc1ncc(CO)c(CN)c1O`, the “viability change, negative = cytotoxic” value is reported as -0.138% [at 42.5 µM].
In the case of `CCC(=O)O[C@@H]1C[C@H]2CC[C@]1(C)C2(C)C`, the “viability change, negative = cytotoxic” value is reported as 2.68%.
With `CC(=O)Oc1ccccc1C(=O)Nc1ncc([N+](=O)[O-])s1` the Potency was 7.5 µM (active).
In the case of `O=S(=O)(O)c1ccc2cc(O)c(S(=O)(=O)O)cc2c1`, the “viability change, negative = cytotoxic” value is reported as 2.17%.
With `CCCNC(C)(C)COC(=O)c1ccccc1` the “viability change, negative = cytotoxic” value was -3.43% [at 42.5 µM].
With `Brc1ccc(Oc2ccc(Br)cc2)cc1` the Potency was “inactive”.
For `COCCOc1cc2cc(C(=O)NC3CCN(C(C)C)CC3)n(CC(=O)Nc3ccc(Cl)cn3)c2cn1`, the “viability change, negative = cytotoxic” value was -7.53%.
For `CC1=C(C(=O)OC(C)C)C(c2cccc([N+](=O)[O-])c2)C(C(=O)OC2CN(C(c3ccccc3)c3ccccc3)C2)=C(N)N1` (configuration not stated), the “viability change, negative = cytotoxic” value was -10.6% [at 42.5 µM].
With `CCCOC(=O)c1ccc(O)cc1` the “viability change, negative = cytotoxic” value was 2.88%.
With `CC1=NN(c2cc(S(=O)(=O)O)ccc2Cl)C(=O)C1N=Nc1ccccc1` (configuration not stated) the “viability change, negative = cytotoxic” value was 7.5%.
In the case of `CCCSSCCC`, the “viability change, negative = cytotoxic” value is reported as 4.43%.
In the case of `CC(=O)OC(C)(C)C1CC=C(C)CC1` (configuration not stated), the Potency is reported as “inactive”.
For `C[C@@H]1CCC[C@H](C)N1CCCC(O)(c1ccccc1)c1ccccn1` (some centres not stated), the “viability change, negative = cytotoxic” value was -3.58% [at 42.5 µM].
In the case of `CC(C)(C)c1ccc(C=O)cc1`, the “viability change, negative = cytotoxic” value is reported as 0.406%.
For `CC=O`, the Potency was 63.9 µM (active).
For `C=CCOCC(O)CCl` (configuration not stated), the “viability change, negative = cytotoxic” value was 0.422%.
In the case of `O=C(Cl)c1ccc([N+](=O)[O-])cc1`, the “viability change, negative = cytotoxic” value is reported as 9.41%.
In the case of `CCN(CC)c1ccc(C=O)c(O)c1`, the “viability change, negative = cytotoxic” value is reported as 10.9%.
With `CCCCC(CC)COP(=O)(O)O` (configuration not stated) the “viability change, negative = cytotoxic” value was 9.39%.
With `Cc1oc(=O)oc1CN1CCN(c2cc3c(cc2F)c(=O)c(C(=O)O)c2n3C(C)S2)CC1` (configuration not stated) the “viability change, negative = cytotoxic” value was -0.562% [at 42.5 µM].
